EP2 modulator: EP2 receptor modulators, cAMP readout, primary screen, cell-based, HTRF cAMP, PGE2 stimulation | hit rate 0.83% among 260,000 | Prostaglandin E2 receptor EP2 subtype (Homo sapiens), P43116 | EP2-expressing cells, cAMP HTRF FRET, PGE2 co-stimulation | induction, % at 25 µM;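 active means compounds whose cAMP rise, as percent of the full-agonist control response, exceeds 60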;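 further: rat C6 glioma line stably carrying human EP2 under a CMV promoter; the protocol text gives 20 µM as final concentration; 100% = response of wells given 1 µM PGE2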
CHT block: inhibitors of human choline transporter CHT; High affinity choline transporter 1 (Homo sapiens), Q9GZV3; CHT-expressing cells, membrane potential dye, choline response; active compounds read low; B-score at 10 µM; hit rate 0.86% among 310,000; AID 488975, 2010;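 active means B-score over 3 SD under the library average, and starting fluorescence ratio not unusually high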;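 further: choline stimulus applied at its EC90 after an EC20 pre-addition; B-score computed on integrated fluorescence ratio after choline addition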
Target sequence (Q9GZV3 whole entry, looked up): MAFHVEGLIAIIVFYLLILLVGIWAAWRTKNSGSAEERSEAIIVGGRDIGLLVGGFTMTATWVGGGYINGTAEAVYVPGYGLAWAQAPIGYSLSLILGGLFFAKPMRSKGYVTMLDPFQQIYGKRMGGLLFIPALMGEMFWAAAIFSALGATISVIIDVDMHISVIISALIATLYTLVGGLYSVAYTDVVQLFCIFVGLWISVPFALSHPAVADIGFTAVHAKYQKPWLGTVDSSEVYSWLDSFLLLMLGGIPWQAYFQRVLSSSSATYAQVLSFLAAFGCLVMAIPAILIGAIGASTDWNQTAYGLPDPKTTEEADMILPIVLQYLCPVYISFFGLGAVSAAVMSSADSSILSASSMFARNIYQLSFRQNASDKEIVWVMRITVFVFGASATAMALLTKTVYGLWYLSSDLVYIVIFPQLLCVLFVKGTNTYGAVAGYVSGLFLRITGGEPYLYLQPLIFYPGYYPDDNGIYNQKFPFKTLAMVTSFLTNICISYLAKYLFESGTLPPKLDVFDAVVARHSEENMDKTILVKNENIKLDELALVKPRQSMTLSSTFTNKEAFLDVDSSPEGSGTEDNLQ
EP2 antag: human EP2 receptor antagonists, primary screen, TR-FRET cAMP, C6 glioma cells. AID 1422, 2008. hit rate 0.52% among 260,000. C6 glioma cells expressing human EP2; cells stimulated with saturating PGE2. inhibition, % at 25 µM. Prostaglandin E2 receptor EP2 subtype (Homo sapiens), P43116;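 active means percent inhibition above 40 after rounding to a whole number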;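 further: rat C6 glioma host cells with rolipram phosphodiesterase inhibitor present; the protocol text gives 20 µM as final concentration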
CHT PAM: CHT positive allosteric modulators, primary screen, cell-based, membrane potential dye, choline EC20 | High affinity choline transporter 1 (Homo sapiens), Q9GZV3 | CHT-expressing cells; active compounds read high; LV-AA mutant CHT in HEK293 cells | B-score at 10 µM | hit rate 0.49% among 310,000 | AID 488977, 2010;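 active means initial fluorescence not abnormally high and integrated response B-score, plate-corrected, over 3 SD above library mean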
CHT inh conf: CHT inhibitors, confirmation, cell-based, membrane potential dye, duplicate; shares compounds with CHT block; CHT-expressing cells, choline membrane potential dye; LV-to-AA substituted CHT, HEK293 cells; CHT activity remaining % of control (active compounds read low), % at 10 µM; hit rate 70% among 2,400;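 active means choline transporter activity left, mean of duplicates at 10 µM, below buffer-only control mean minus 3 SD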;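 further: depolarization triggered by choline at its EC90 following an EC20 pre-addition; 0% = hemicholinium-3 full block and 100% = buffer-only control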
HEK293 MPD ctr: membrane potential effects in parental HEK293, counter-screen for CHT inhibitor project, cell-based, membrane potential dye; choline response; active = decrease or increase beyond buffer ±3SD; membrane potential ratio readout (active if shifted either direction beyond buffer ±3SD; no single direction) at 10 µM; shares compounds with CHT block; AID 493222, 2011; hit rate 4% among 2,400;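 further: parental cells lack the transporter so any hit is non-specific; ratio is peak minus trough fluorescence over baseline after EC90 choline challenge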
Active calls of the source: *; i = inactive; · = not tested or not shown. Sampled rows, rich in hits. Any-hit rate of the full collection: about 2%.

SMILES	EP2 modulator	CHT block	EP2 antag	CHT PAM	CHT inh conf	HEK293 MPD ctr
Cc1c(C(=O)Nc2cccc(C(=O)N3CCOCC3)c2)nnn1-c1ccccc1	-17.7	·	7.0	·	·	·
CCCc1cc(C(=O)NC(C)c2nc(-c3ccccc3C)no2)n[nH]1 (stereo unspecified)	-100.4	·	6.3	·	·	·
CCC(c1nnnn1Cc1ccccc1)N1CCN(c2nc3ccccc3s2)CC1 (stereo unspecified)	-19.3	·	11.7	·	·	·
Nc1ccc2nc(-c3ccccc3)[nH]c2c1	-38.1	i	14.7	i	·	·
CCCS(=O)(=O)C(=C(Nc1ccc(OC)cc1)Nc1ccc(OC)cc1)S(=O)(=O)CCC	32.2	i	11.2	i	·	·
O=C1Nc2cc(C(=O)NCCCN3CCCC3)ccc2S/C1=C\c1ccccc1	·	-10.7*	·	i	24.4%*	i
COc1ccc(C(=O)N(C)CCCC2CCCC2)cc1OC1CCN(C(C)C)CC1	·	-6.96*	·	i	23.2%*	i
CCCn1nnc(NC(=O)COc2cccc3ccccc23)n1	-25.5	·	4.1	·	·	·
Cc1cccn2c(=O)c(C=O)c(N3CC(C)OC(C)C3)nc12 (stereo unspecified)	34.2	i	11.8	i	·	·
CC1CCC(NC(=O)c2ccc(NC(=O)CC3SC(N4CCCC4)=NC3=O)cc2)CC1 (stereo unspecified)	·	-10.9*	·	i	11.2%*	i
CCc1ccc2c(c1)C1(NN=C(c3ccc(C)cc3)S1)C(=O)N2 (stereo unspecified)	13.2	-5.87*	18.1	i	66.8%*	i
O=C(CCCl)Nc1cc(-c2nc3ccccc3o2)ccc1Cl	-5.0	·	13.2	·	·	·
CCCn1c(-c2cccs2)nc2nc3ccccc3nc21	15.8	i	7.3	i	·	·
CC(C)Nc1cc(C(F)(F)F)nc(-c2ccccn2)n1	-22.4	i	3.1	i	·	·
CC1CCN(CC(O)COc2ccc(OCC(O)CN3CCC(C)CC3)cc2)CC1 (stereo unspecified)	·	-10.4*	·	i	5.8%*	i
O=C(CCc1ccc(S(=O)(=O)N2CCOCC2)cc1)N/N=C/c1ccc(O)c(O)c1O	3.8	-11.6*	5.2	i	i	i
O=C(NCc1ccco1)c1ccc2c(c1)N(Cc1ccccc1)CCS2	16.0	i	4.8	i	·	·
Cc1cc2c(s1)c1cnn(Cc3cccnc3)c(=O)c1n2Cc1ccc(F)cc1	-11.4	·	·	·	·	·
CCn1cc(C(=O)NCCCN2CCCC(C)C2)c(=O)c2cc(S(=O)(=O)N(C)C3CCCCC3)ccc21 (stereo unspecified)	·	-7.52*	·	i	25.3%*	2.68*
COc1ccc(OC)c(NC(=O)CSc2nnnn2-c2ccc(F)cc2)c1	-57.0	·	6.3	·	·	·
Cn1c(SCc2nc(-c3cccs3)no2)nnc1C1CCCCC1	8.7	-7.23*	13.5	i	i	i
Cc1nn(C(C)C(=O)O)c(=O)c2cc3sccc3n12 (stereo unspecified)	-6.9	·	9.6	·	·	·
CCOc1cc2[nH]c(=S)n(C(C)C)c(=O)c2cc1OCC	2.2	-8.75*	10.2	i	51.6%*	i
CC(=O)C1=C(O)C(=O)N(Cc2ccccc2)C1c1ccccc1F (stereo unspecified)	20.9	-8.36*	21.0	i	i	i
O=c1c(Cl)c(O)c2cccc3c4ccccc4n1c23	3.1	i	3.6	i	·	·
SMILES	EP2 modulator	CHT block	EP2 antag	CHT PAM	CHT inh conf	HEK293 MPD ctr
CCn1c(SCC(=O)Nc2ccc(OC)cc2)nc2nc3c(cc2c1=O)COC(C)(C)C3	-0.7	-4.97*	3.0	i	i	i
O=C(NCCN1CCOCC1)c1ccc(Cl)c(S(=O)(=O)N2CCCCCC2)c1	14.5	i	12.2	i	·	·
CCOC(=O)C1CCN(C(=O)CN(c2cc(Cl)ccc2Cl)S(C)(=O)=O)CC1	-9.9	·	6.5	·	·	·
Oc1ccc(-c2n[nH]c(C(F)(F)F)c2-c2ccccc2)c(O)c1	-12.5	-5.21*	7.4	i	62.4%*	i
OCc1ccccc1OCCOc1ccc(Cl)c2cccnc12	-29.9	-9.74*	2.8	i	44.2%*	i
O=C(Cn1ncc2c3ccccc3n(Cc3ccccc3)c2c1=O)NCCCN1CCCC1	·	-9.05*	·	i	24.6%*	i
C=Cn1cc[n+](CC(=O)c2ccc(Cl)cc2)c1	·	-6.67*	·	i	47.9%*	i
Cc1ccc(S(=O)(=O)NC2=C(N3CCN(Cc4ccccc4)CC3)C(=O)c3ccccc3C2=O)cc1	33.2	-5.55*	·	i	70.9%*	i
COC(=O)c1ccc(COC(=O)C(CCS(C)(=O)=O)N2C(=O)c3ccccc3C2=O)cc1 (stereo unspecified)	6.4	-6.31*	10.6	i	i	i
CC(NC(=O)/C=C/c1ccccc1)c1ccccc1 (stereo unspecified)	-80.9	-5.44*	17.4	i	i	i
CCOC(=O)C1CCCN(C(=O)c2csc(-c3ccc4c(c3)CCO4)n2)C1 (stereo unspecified)	0.0	-7.23*	17.4	i	56.5%*	i
Cc1ccc(-c2nc(=S)c3c(n2Cc2ccco2)CCCC3)cc1	21.3	·	-0.5	·	·	·
O=C(O)c1cc(C(=O)O)cc(N2C(=O)CSC2=S)c1	·	i	·	i	·	·
CC(C)c1ccc2c(c1)C1(NN=C(c3ccccc3)S1)C(=O)N2 (stereo unspecified)	24.0	-6.56*	11.0	i	56.1%*	i
Cc1cc(C)n2c(SCc3nnc(-c4cccs4)o3)nnc2n1	-6.9	i	10.1	i	·	·
N#Cc1nc(Cc2cccc3ccccc23)oc1NCCCn1ccnc1	-32.9	i	8.4	i	·	·
O=[N+]([O-])c1ccc(N/N=C2\CC3CC=CC23)c([N+](=O)[O-])c1 (stereo unspecified)	-39.0	i	10.7	i	·	·
CCOc1ccccc1C(=O)NC(C)c1ccc2c(c1)OCO2 (stereo unspecified)	6.3	-6.36*	4.9	i	46.3%*	i
CN1Cc2sc(N)c(C#N)c2CC1(C)C	20.1	-8.96*	11.5	i	32.9%*	i
Cc1ccc(C)c2[nH]c(=O)c(CN(CCCN3CCCC3=O)S(=O)(=O)c3ccc(F)cc3)cc12	-14.8	·	10.0	·	·	·
CC(=O)Nc1cc2c(cc1NC(=O)c1ncoc1-c1ccccc1F)OCCO2	-29.7	·	6.3	·	·	·
COc1ccc(C(=O)NCc2ccon2)cc1OC1CCN(C(C)C)CC1	·	-7.3*	·	i	34.0%*	i
Cc1cc(C)c2cc(C#N)c(SCC(=O)Nc3ccc4c(c3)OCCO4)nc2c1	25.6	·	10.7	·	·	·
O=C(NNC(=S)Nc1cccc(C(F)(F)F)c1)c1ccccc1Cl	-6.2	-5.78*	7.9	i	i	i
O=C(CNC(=O)c1ccc(Cl)cc1Cl)OCC(=O)c1ccc2c(c1)OCCO2	33.3	-6.67*	13.2	i	66.1%*	i
